A selection: hits, their analogues and other compounds. The true share with any hit is near 19%.
HT1080 IDH1KD tx – kills HT-1080 cells with IDH1 knockdown; HT-1080 IDH1 knockdown viability, ATP luminescence, 48 h; AID 686971; Potency, µM (titrated, usually from 46.1 µM), for inactives: at the top dose activity, negative = toxicity, usual class: cytotoxic; 2% of 360,000 active;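 also: 0% = DMSO wells and -100% = cell-free medium wells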
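Assay cells: HT-1080 with IDH1 knockdown, 750 per well, RPMI/5% FBS. Exposure: 48 h at 37 °C following 2 h pre-incubation. Read: CellTiter-Glo luminescence; fitted concentration-response, curve class assigned.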
KB-3-1 cytotox – KB-3-1 parental cell cytotoxicity; KB-3-1 viability, CellTiter-Glo ATP luminescence, 72 h; Potency, µM (doses to about 46.1 µM), hits mostly cytotoxic; 1.4% of 400,000 active; AID 1347075; also: nearly all actives have a fitted effect of over 60% in size
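KB-3-1 cells, DMEM (no phenol red) + 10% FBS; compound by pin transfer, 72 h, 37 °C. Readout: CellTiter-Glo luminescence after 10 min. Data normalized, curve-fitted.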
DT40 TDP1 CPT – growth inhibition of DT40 Tdp1-/-;hTDP1 cells with camptothecin (screen for TDP1 inhibitors). chicken DT40 Tdp1-/-;hTDP1 cells + 20 nM CPT, ATP luminescence, 48 h. Potency, µM (titrated, usually from 46.2 µM), for inactives: at the highest dose activity change, negative = growth inhibition, actives largely listed as inhibitors. 12% of 420,000 active. AID 686979; also: nearly all actives have a fitted effect of over 55% in size
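Chicken DT40 Tdp1-/- cells stably complemented with human TDP1 were seeded at 400 cells/well in medium containing 20 nM camptothecin, exposed to pin-transferred compounds, and grown at 37 °C for at least 48 hr. Viability was read as ATP luminescence.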
KB-V1 MDR tox – KB-V1 MDR subline cytotoxicity | 3.4% of 400,000 active | KB-V1 MDR cells viability, CellTiter-Glo, 72 h | Potency, µM (series often up to 46.1 µM), most hits filed as cytotoxic | AID 1347076; also: nearly all actives have a fitted effect of over 60% in size
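KB-V1 MDR subline cells in DMEM (phenol-red free, 10% FBS) exposed to compounds in qHTS concentration series for 72 h at 37 degrees C. Viability read by CellTiter-Glo luminescence; concentration-effect curves fitted after normalization and correction.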
HT1080NT lethal – kills 2HG-producing HT-1080-NT fibrosarcoma cells. HT-1080-NT fibrosarcoma viability, CellTiter-Glo ATP luminescence, 48 h. Potency, µM (highest dose often 46.1 µM), for inactives: at the highest dose activity, negative = less viability, actives largely listed as cytotoxic. 1.6% of 360,000 active;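 also: NT is the 2HG producing partner of a matched IDH1 knockdown line; 0% = DMSO-treated cells and -100% = media-only wells without cells; nearly all actives have a fitted effect of over 55% in size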
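Viability by CellTiter-Glo luminescence after 48 h compound exposure at 37C of HT-1080-NT cells (750/well, RPMI, 5% FBS). % activity scaled between DMSO wells and medium-only wells, then curve-fitted and categorized by curve class.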
TDP1 cell noCPT – qHTS for Inhibitors of human tyrosyl-DNA phosphodiesterase 1 (TDP1): qHTS in cells in absence of CPT; 15% of 420,000 active; Potency, µM (doses to about 46.2 µM), inactives show at the highest dose activity change, negative = growth inhibition, hits mostly inhibitors; DT40 Tdp1-/- hTDP1 cells, no CPT, ATP luminescence, 48 h; AID 686978, 2013; also: nearly all actives have a fitted effect of over 55% in size
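A cellular qHTS used chicken DT40 cells lacking endogenous Tdp1 but carrying stably transfected human TDP1. Compounds were applied without camptothecin, and cell growth kinetics were judged by ATP-dependent luminescence after ≥48 hr.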
Starred values were filed as active, the others as inactive; i = inactive; u = inconclusive; x = no result shown; [ ] = another dose, or the depositor's remark. Calls follow the shape of the dose curve; as a rule, active = well fitted curve in the direction sought with a large enough effect; inconclusive = small, poorly fitted or top-dose-only effect, or another doubt; inactive = no such curve, though single readings can be large; an effect the other way counts as inactive or inconclusive. Unless noted, % is scaled to controls: 0 for no effect and ±100 for the full control effect; potency is read from the fitted curve at half-maximal effect.

SMILES | HT1080 IDH1KD tx | KB-3-1 cytotox | DT40 TDP1 CPT | KB-V1 MDR tox | HT1080NT lethal | TDP1 cell noCPT
COc1ccccc1C(O)(C(=O)NN(C)c1ccccc1)c1ccccc1OC | 16% | i | -13% | i | 14% | -1%
Cc1cc(C(=O)N/N=C/c2ccc(-c3ccc([N+](=O)[O-])cc3Cl)o2)n[nH]1 | 1% | i | -16% | i | -2% | -29%
O=C(CNC1CCCCCC1)Nc1ccccc1N1CCCCC1 | u | u | u | u | u | 21µM*
O=C(/C=C/c1ccccc1)Nc1cccc(C(=O)NCCCCc2ccccc2)c1 | 0% | i | u | i | -4% | 18µM*
Cc1ccc(S(=O)(=O)N2[C@H](C(C)C)[C@H]3[C@H]4C(=O)N(c5ccccc5)C(=O)[C@H]4CC(=O)[C@H]3[C@@H]2c2ccccc2)cc1 | 11% | i | 11% | i | 20% | -20%
CCc1cccc(C)c1NC(=O)CN1CCCN(Cc2ccccc2Cl)S1(=O)=O | x | u | u | i | x | 23µM*
Cn1ncc([N+](=O)[O-])c1C(=O)Nc1ccc(-c2nc3ccccc3[nH]2)cc1 | -15% | i | u | i | u | 18µM*
Cc1oc(-c2cccc(Cl)c2)nc1CN1CCC(C(=O)NCc2ccco2)CC1 | -11% | u | -27% | i | -21% | u
Nc1nnnn1/N=C/c1ccc(N2CCCCC2)c([N+](=O)[O-])c1 | -4% | i | 21µM* | i | 1% | 13µM*
COc1ccccc1OCC(=O)N(Cc1nc(-c2ccccc2)no1)C(C)C | -1% | i | -18% | u | -6% | u
CCc1ccccc1OCCOc1ccc(C)cc1OC | 18% | i | u | i | 40% | 29µM*
COc1ccc(Cl)cc1NC(=O)N1CC(=O)Nc2sc3c(c2C1c1ccccc1)CCCC3 (configuration not stated) | x | i | u | i | x | u
COC(=O)c1cc(-c2ccc(S(=O)(=O)N3CCCC3)cc2)c(C(F)(F)F)s1 | -20% | i | 10% | i | -12% | u
COc1ccc(N2CCN(CC(O)COc3ccc4c(c3)CCC4)CC2)cc1 (configuration not stated) | -13% | i | 18µM* | i | -14% | 23µM*
CCn1c(C(=O)N2CCC(Cc3ccccc3)CC2)cc2sccc21 | -5% | i | u | i | 1% | u
Cc1ncc2c(c1CNC(=O)c1ccc3c(c1)OCO3)CCN(C(=O)c1noc3c1CCCC3)C2 | x | x | 0%[9.04 µM] | x | x | -12%
COc1ccc(Cl)cc1/C=C(\C#N)C(N)=O | 3% | i | u | i | 2% | u
Cc1c(Br)cnc2ccccc12 | x | i | 11% | i | x | 5%
N#C/C(=C/c1ccc(N2CCOCC2)o1)c1ccc(Br)cc1 | u | u | 9.2µM* | 18µM* | u | 15µM*
Cc1ccccc1C(=O)NNC(=S)NC(=O)c1cccs1 | u | i | 21µM* | i | u | 18µM*
CCN(CC)c1ccc(/C=N/N(c2ccccc2)c2ccccc2)c(O)c1 | -12% | i | u | 16µM* | -3% | u
Oc1ccc(/C(Cc2ccc3ccccc3n2)=N\Nc2ccccc2)c(O)c1 | u | u | u | u | u | 23µM*
COc1cnc(-c2ccccc2)[nH]c1=O | -2% | i | -12% | i | 18% | -13%
CCOc1cc(N2CCOCC2)c(OCC)cc1NC(=O)Cn1cnnn1 | -3% | u | -13% | i | 2% | 17%
C/C(=N\OCC(=O)Nn1c(C)nc2ccccc2c1=O)c1ccccc1 | 13% | i | -21% | 16µM* | 15% | -12%

Source: PubChem BioAssay (National Center for Advancing Translational Sciences (NCATS))
